The results in this text go back to PubChem BioAssay (NCATS).

Assay [1] can be described thus: qHTS of pediatric cancer cell lines to identify multiple opportunities for drug repurposing: Primary screen for BT-12 cells (AID 1347101). Further: nearly all actives have a fitted effect of over 25% in size. Further: potency means the concentration at half of the fitted maximal effect. In outline:
(§1)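 Cells (500-1,000/well) rested 5 h, then received compounds for 48 h; metabolically active cells were measured by CellTiter-Glo luminescence. Final concentrations spanned up to 46 µM (MIPE, 11-point) or 0.59 nM-46 µM (NPC, 8-point) in primary screens, 11-point in follow-ups.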

Assay [2] in a line: qHTS of pediatric cancer cell lines to identify multiple opportunities for drug repurposing: Primary screen for Rh18 cells (AID 1347102). Further: nearly all actives have a fitted effect of over 65% in size. Further: potency means the concentration at half of the fitted maximal effect. In outline: as §1
(In general: In qHTS, concentration-response curves come from the screen itself.)

Assay [3] in a line: qHTS of pediatric cancer cell lines to identify multiple opportunities for drug repurposing: Primary screen for OHS-50 cells (AID 1347103). Further: nearly all actives have a fitted effect of over 40% in size. Further: potency means the concentration at half of the fitted maximal effect. The method, boiled down: as §1
The nature of assay [4]: qHTS of pediatric cancer cell lines to identify multiple opportunities for drug repurposing: Primary screen for RD cells (AID 1347104). Further: nearly all actives have a fitted effect of over 55% in size. Further: potency means the concentration at half of the fitted maximal effect. The method, boiled down:
(§2)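 ATP-based luminescence (CellTiter-Glo) quantifies viability after a 48-hour exposure. Compounds are dosed across 8 or 11 final concentrations; DMSO and 2.3 µM bortezomib serve as controls.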

A short description of assay [5]: qHTS of pediatric cancer cell lines to identify multiple opportunities for drug repurposing: Primary screen for MG 63 (6-TG R) cells (AID 1347105). Further: nearly all actives have a fitted effect of over 50% in size. Further: potency means the concentration at half of the fitted maximal effect. In outline:
as §2

Assay [6] is described as follows: qHTS of pediatric cancer cell lines to identify multiple opportunities for drug repurposing: Primary screen for control Hh wild type fibroblast cells (AID 1347106).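 Further: series mostly up to about 46 µM; a drop in luminescence marks cytotoxicity and a rise apparent proliferation; nearly all actives have a fitted effect of over 55% in size.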 In outline:
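Viability after 48 h compound treatment at 37C, 500-1,000 cells/well, read as ATP luminescence with CellTiter-Glo. Primary screens used 11-point (MIPE, 0.78 nM-46 µM) or 8-point (NPC, 0.59 nM-46 µM) final concentrations; follow-up screens used 11-point dilutions.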

A short description of assay [7]: qHTS of pediatric cancer cell lines to identify multiple opportunities for drug repurposing: Primary screen for Rh30 cells (AID 1347107). Further: series mostly up to about 46 µM; nearly all actives have a fitted effect of over 75% in size. In outline:
as §1

Assay [8] in a line: qHTS of pediatric cancer cell lines to identify multiple opportunities for drug repurposing: Primary screen for Rh41 cells (AID 1347108). Further: nearly all actives have a fitted effect of over 70% in size. Further: potency means the concentration at half of the fitted maximal effect. In outline:
as §2

Assay [9] is described as follows: qHTS of pediatric cancer cell lines to identify multiple opportunities for drug repurposing: Primary screen for LAN-5 cells (AID 1347100). The method, boiled down: as §1
Assay [10] in a line: qHTS of pediatric cancer cell lines to identify multiple opportunities for drug repurposing: Confirmatory screen for NB1643 cells (AID 1347109). Further: nearly all actives have a fitted effect of over 45% in size. Further: potency means the concentration at half of the fitted maximal effect. The method, boiled down: as §1
Assay [11] is described as follows: qHTS of pediatric cancer cell lines to identify multiple opportunities for drug repurposing: Confirmatory screen for A673 cells (AID 1347110).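 Further: cells exposed to compound for 48 h before the viability read; nearly all actives have a fitted effect of over 65% in size.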 Further: potency means the concentration at half of the fitted maximal effect. In outline:
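qHTS titration format: primary MIPE 0.78 nM-46 µM (11 pts), NPC 0.59 nM-46 µM; confirmation 11 pts. 48 h, CTG luminescence.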

Assay [12] in a line: qHTS of pediatric cancer cell lines to identify multiple opportunities for drug repurposing: Confirmatory screen for SK-N-MC cells (AID 1347111).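 Further: cells exposed to compound for 48 h before the readout; nearly all actives have a fitted effect of over 70% in size.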 Further: potency means the concentration at half of the fitted maximal effect. The method, boiled down:
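Seed 500-1,000 cells/well; rest 5 h at 37 degrees C. Pin-transfer compounds, 11-point titration. Incubate 48 h. Add CellTiter-Glo, 15 min RT, read luminescence.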

Assay [13] in a line: qHTS of pediatric cancer cell lines to identify multiple opportunities for drug repurposing: Confirmatory screen for BT-12 cells (AID 1347112). Further: nearly all actives have a fitted effect of over 55% in size. Further: potency means the concentration at half of the fitted maximal effect. The method, boiled down: as §1
A short description of assay [14]: qHTS of pediatric cancer cell lines to identify multiple opportunities for drug repurposing: Confirmatory screen for LAN-5 cells (AID 1347113). Further: nearly all actives have a fitted effect of over 65% in size. Further: potency means the concentration at half of the fitted maximal effect. In outline:
as §1

A short description of assay [15]: qHTS of pediatric cancer cell lines to identify multiple opportunities for drug repurposing: Confirmatory screen for DAOY cells (AID 1347114). Further: nearly all actives have a fitted effect of over 65% in size. Further: potency means the concentration at half of the fitted maximal effect. The method, boiled down: (§3)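 Viability measured as metabolically active cells via CellTiter-Glo luminescence following 48 hours of compound exposure, 11-point dilutions in confirmatory testing. 500-1,000 cells/well plated 5 hours before dosing; controls were DMSO and 2.3 µM bortezomib.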

The nature of assay [16]: qHTS of pediatric cancer cell lines to identify multiple opportunities for drug repurposing: Confirmatory screen for BT-37 cells (AID 1347117). Further: nearly all actives have a fitted effect of over 55% in size. Further: potency means the concentration at half of the fitted maximal effect. In outline:
as §1

Assay [17] in a line: qHTS of pediatric cancer cell lines to identify multiple opportunities for drug repurposing: Confirmatory screen for TC32 cells (AID 1347118). Further: potency means the concentration at half of the fitted maximal effect. In outline:
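Luminescent CellTiter-Glo read-out of metabolically active TC32 cells after 48 h compound exposure. Primary: MIPE 11-point, 0.78 nM–46 µM; NPC 8-point, 0.59 nM–46 µM. Confirmatory: 11-point dilutions.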

Assay [18] can be described thus: qHTS of pediatric cancer cell lines to identify multiple opportunities for drug repurposing: Confirmatory screen for MG 63 (6-TG R) cells (AID 1347119). In outline: as §1
A short description of assay [19]: qHTS of pediatric cancer cell lines to identify multiple opportunities for drug repurposing: Confirmatory screen for NB-EBc1 cells (AID 1347115).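 Further: cells exposed to compound for 48 h before the viability read; nearly all actives have a fitted effect of over 45% in size.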 Further: potency means the concentration at half of the fitted maximal effect. In outline:
as §1

Assay [20] is described as follows: qHTS of pediatric cancer cell lines to identify multiple opportunities for drug repurposing: Confirmatory screen for SJ-GBM2 cells (AID 1347116). Further: nearly all actives have a fitted effect of over 60% in size. Further: potency means the concentration at half of the fitted maximal effect. In outline: as §3

Values joined by “and” are separate entries in the source; they are usually repeats but may differ in a detail not shown here. Equal values may be shown once. Results filed as inconclusive are left out. Active and inactive are the calls of the source. The call rests on the fitted dose curve; in most records, active means well fitted curve in the direction sought with a large enough effect; inconclusive means small, poorly fitted or top-dose-only effect, or another doubt; inactive means no such curve, though single readings can be large; an effect the other way counts as inactive or inconclusive.

As for `CC1(C)O[C@H]2CC(=O)OC[C@]23[C@H]2CC[C@@]4(C)[C@H](c5ccoc5)OC(=O)[C@H]5O[C@]54[C@]2(C)C(=O)C[C@@H]13`, the Potency result in [1], in [2], in assay [3], in [4], in [5] and in assay [6] was “inactive” in each case. In assay [8], the Potency result is “inactive”. In assay [7], the outcome was inactive.
Regarding `N[C@@H](Cc1c[nH]c2ccc(O)cc12)C(=O)O`, the Potency result in [1], in [2], in [3], in [4], in [5] and in assay [6] was “inactive” throughout. Further, the Potency result in assay [8] is “inactive”. For the same molecule, the outcome in [7] was inactive.
For the molecule `O=C1Cc2cc(CCN3CCN(c4nsc5ccccc45)CC3)c(Cl)cc2N1`, the Potency entry in assay [9], in assay [1], in [2], in assay [5], in assay [6] and in [8] was “inactive” throughout. In [7], the molecule was called inactive.
As for `CC(C)(Oc1ccc(C2CC2(Cl)Cl)cc1)C(=O)O` (stereo unspecified), the Potency result in assay [1], in assay [2], in assay [3], in assay [4], in assay [5] and in [6] was “inactive” each time. Besides, in assay [8], the Potency entry was “inactive”. In addition, the outcome in assay [7] was inactive.
For `Clc1ccccc1C(c1ccccc1)(c1ccccc1)n1ccnc1`, the Potency result in [9], in assay [2], in [5] and in assay [6] was “inactive” throughout. In assay [4], the Potency is 18.7 µM (active). For the same molecule, in [7], the call was inactive.
In the case of `CCC1(C)CC(=O)NC1=O` (stereo unspecified), the Potency result in [1], in assay [2], in assay [3], in assay [4], in assay [5] and in assay [6] was “inactive” throughout. The Potency entry in assay [8] was “inactive”. In addition, the molecule was classed as inactive in [7].
For `Nc1ccn([C@H]2CC[C@@H](CO)O2)c(=O)n1`, the Potency entry in assay [1], in assay [2], in [3], in assay [4], in assay [5] and in assay [6] was “inactive” throughout. In [8], the Potency entry was “inactive”. The call in assay [7] was inactive.
Turning to `COc1cc2c(c(OC)c1OC)-c1ccc(OC)c(=O)cc1[C@@H](NC(C)=O)CC2`, the Potency in assay [1] was 11 nM (active) and 1 nM (active); in [3], 4.9 nM (active) and 1 nM (active); in assay [8] it was 20900 nM (active); in [10] it was 44.7 nM (active); in [11], 31.6 nM (active); in assay [12] it was 39.8 nM (active). Besides, the Potency in assay [13] is 63.1 nM (active); in assay [14], 89.1 nM (active); in assay [15], 20 nM (active); in [16], 56.2 nM (active); in [17], 35.5 nM (active); in assay [18], 100 nM (active). Also, the Potency result in assay [2], in assay [5] and in assay [6] was “inactive” in each case. The result in assay [7] was inactive.
Consider `COc1ccc2[nH]cc(CCNC(C)=O)c2c1`, for which the Potency result in assay [1], in assay [2], in [3], in [4], in [5] and in assay [6] was “inactive” each time. For the same molecule, the Potency entry in [8] was “inactive”. For the same molecule, the result in [7] was inactive.
For `CCCCc1oc2ccccc2c1C(=O)c1cc(I)c(OCCN(CC)CC)c(I)c1`, the Potency in [1] was 4.32 µM (active) and 21.9 µM (active); in [2], 16600 nM (active); in assay [3], 5.44 µM (active) and 11 µM (active); in assay [4], 26.4 µM (active) and 26.6 µM (active); in [10], 44700 nM (active); in [11], 56200 nM (active). Also, the Potency was 22400 nM (active) in assay [12]; 79400 nM (active) in assay [13]; 35500 nM (active) in assay [14]; 31600 nM (active) in [15]; 56200 nM (active) in assay [19]; 79400 nM (active) in assay [20]. In addition, the Potency in [16] is 50100 nM (active); in assay [17], 28200 nM (active); in assay [18], 39800 nM (active). In addition, in assay [6], the Potency result is “inactive”. Also, in assay [7], the call was inactive.
Take `Clc1ccc(C(c2ccccc2Cl)C(Cl)Cl)cc1` (stereo unspecified): the Potency entry in [1], in assay [2], in assay [6], in assay [10], in [13] and in [14] was “inactive” each time. In addition, the Potency entry in assay [19], in assay [20] and in assay [17] was “inactive” in each case. The call in assay [7] was inactive.
As for `NC12CC3CC(CC(C3)C1)C2`, the Potency entry in [1], in [2], in assay [3], in assay [4], in assay [5] and in assay [6] was “inactive” in each case. The Potency result in [8], in assay [10], in [11], in [12], in assay [13] and in assay [14] was “inactive” throughout. Further, the Potency entry in assay [15], in [20], in [16] and in assay [17] was “inactive” in each case. Further, the result in [7] was inactive.
As to `COC(=O)Nc1nc2ccc(C(=O)c3cccs3)cc2[nH]1`, the Potency is 19.3 nM (active) and 347 nM (active) in [1]; 8.6 nM (active) and 309 nM (active) in assay [3]; 522 nM (active) in assay [10]; 147 nM (active) in [11]; 147 nM (active) in [12]; 522 nM (active) in [13]. Besides, the Potency in [14] is 522 nM (active); in assay [15], 131 nM (active); in [16], 329 nM (active); in [17], 131 nM (active); in assay [18], 147 nM (active). The Potency result in [2] and in assay [6] was “inactive” each time. In addition, the outcome in assay [7] was inactive.
Take `O=c1c(O)c(-c2ccc(O)c(O)c2)oc2cc(O)cc(O)c12`: the Potency result in assay [4], in assay [5], in [6] and in [8] was “inactive” each time. For the same molecule, the molecule was classed as inactive in assay [7].
For the molecule `Cc1cc(C(C)(C)C)cc(C)c1CC1=NCCN1`, the Potency result in assay [1], in [2], in assay [5], in assay [6] and in [8] was “inactive” in each case. In addition, the molecule was classed as inactive in [7].
Turning to `O=C(Nc1ccc([N+](=O)[O-])cc1Cl)c1cc(Cl)ccc1O`, the Potency is 1.69 µM (active) and 1.93 µM (active) in assay [1]; 3720 nM (active) in assay [2]; 1.51 µM (active) and 863 nM (active) in assay [3]; 3.26 µM (active) and 1.48 µM (active) in [4]; 3.66 µM (active) and 1.18 µM (active) in assay [5]; 2350 nM (active) in [8]. The Potency was 1620 nM (active) in [10]; 5120 nM (active) in assay [11]; 4070 nM (active) in assay [12]; 3230 nM (active) in assay [13]; 3230 nM (active) in assay [14]; 1020 nM (active) in assay [15]. The Potency is 1440 nM (active) in assay [19]; 4070 nM (active) in assay [20]; 1440 nM (active) in assay [16]; 2040 nM (active) in assay [17]; 1620 nM (active) in assay [18]. Further, the Potency result in assay [6] is “inactive”. Also, the molecule was classed as inactive in assay [7].
For the molecule `OCCN1CCN(CCCN2c3ccccc3Sc3ccc(C(F)(F)F)cc32)CC1`, the Potency in assay [1] was 27.3 µM (active); in assay [3] it was 24.3 µM (active) and 27.6 µM (active); in [4], 18.7 µM (active). Also, the Potency result in assay [6] and in [8] was “inactive” in each case. Further, the call in assay [7] was inactive.
Consider `CC(C(=O)O)c1cccc(C(=O)c2ccccc2)c1` (stereo unspecified), for which the Potency result in assay [1], in assay [2], in [3], in [5], in [6] and in assay [8] was “inactive” in each case. In addition, the molecule was called inactive in assay [7].
Turning to `CS(=O)(=O)Nc1ccc([N+](=O)[O-])cc1Oc1ccccc1`, the Potency entry in assay [1], in [2], in assay [3], in [4], in [5] and in [6] was “inactive” throughout. Moreover, the Potency result in assay [8], in assay [10], in assay [11], in assay [13] and in assay [14] was “inactive” in each case. Besides, the outcome in assay [7] was inactive. For the same molecule, the Potency in [18] was 16500 nM (active).
